Here are results for 57 molecules from ChEMBL document CHEMBL3988442, “University of Dundee, Small-Polar-MMV Screening Library” (2021).

For assay [1], the target named is T1, Aspartate--tRNA(Asp/Asn) ligase (Mycobacterium tuberculosis (strain ATCC 25618 / H37Rv)) (UniProt P9WFW3). Note: in the data most compounds retested in dose-response had high values.
T1 sequence (whole entry): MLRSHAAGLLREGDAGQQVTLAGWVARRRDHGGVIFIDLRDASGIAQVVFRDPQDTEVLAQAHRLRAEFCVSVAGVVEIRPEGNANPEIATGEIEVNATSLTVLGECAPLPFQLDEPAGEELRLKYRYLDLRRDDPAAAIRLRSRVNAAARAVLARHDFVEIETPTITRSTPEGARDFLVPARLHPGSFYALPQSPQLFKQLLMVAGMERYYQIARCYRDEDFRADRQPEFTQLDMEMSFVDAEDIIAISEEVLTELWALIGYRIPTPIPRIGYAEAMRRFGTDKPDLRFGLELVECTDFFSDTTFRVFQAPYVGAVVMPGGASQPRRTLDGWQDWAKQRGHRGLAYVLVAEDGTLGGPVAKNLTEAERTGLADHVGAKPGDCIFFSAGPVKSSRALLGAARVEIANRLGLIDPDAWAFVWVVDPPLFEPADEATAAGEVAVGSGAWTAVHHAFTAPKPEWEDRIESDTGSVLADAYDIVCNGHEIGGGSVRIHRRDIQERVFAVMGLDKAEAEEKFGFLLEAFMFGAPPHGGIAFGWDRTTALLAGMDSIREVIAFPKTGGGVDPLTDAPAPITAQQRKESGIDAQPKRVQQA
Put plainly: Assay for Asp RNA synthetase-1 from Mycobacterium tuberculosis. It counts as functional. On the set-up: scale not given: direction of the effect not stated beside the values. The conditions noted are these: 30 µM.

For assay [2], the target named is Shiga toxin 2 (Escherichia coli O157:H7) (UniProt P09385+P09386). Description: E. coli 0.157:H7 Shiga Toxin SOP - stx2 screening assay. The format is functional. On the set-up: scale not given: direction of the effect not stated beside the values. The conditions noted are these: 30 µM.

The structures appear in SMILES notation.

`CN1CCCC1CNC(=O)c1nnn(-c2ccc(F)cc2)c1C1CC1` (centres undefined): the Percent Effect in assay [1] is 3.7%; in assay [2], -26%.

As for `CN(CCC(F)(F)F)C(=O)C1CCCN1C(=O)OC(C)(C)C` (centres undefined), the Percent Effect in assay [1] was 4.8%; in assay [2], -21.4%.

`Cc1cc(C)c(CNC(=O)N2CCCC2c2ccccc2)c(=O)[nH]1` (centres undefined): the Percent Effect was -3.97% in assay [1] and -21.1% in assay [2].

`O=C(NCCN1CCOCC1)NCC(O)c1cccc(F)c1` (centres undefined): the Percent Effect stood at 2.52% in assay [1] and 4.91% in assay [2].

As for `CCS(=O)(=O)N1CCC[C@]2(C(=O)N(C)C)CN(c3ccccn3)C[C@@H]2C1`, the Percent Effect in assay [1] is 0.903%; in assay [2], -10.3%.

As to `CC(C)c1noc(CCC(=O)NCC2CCOC2)n1` (centres undefined), the values for the Percent Effect in assay [1] and in assay [2] were -0.573% and -7.84%, respectively.

In the case of `Cc1ccc(S(=O)(=O)N2CCOc3ccccc32)cc1C(=O)O`, the Percent Effect was -1.83% in assay [1] and -32.8% in assay [2].

For the molecule `CC(C)(CO)NC(=O)C1CCC(=O)N(Cc2ccc(Cl)cc2)C1` (centres undefined), the Percent Effect in assay [1] was -3.12%; in assay [2], 0.664%.

In the case of `COc1ccc(C(=O)N(C)Cc2cccc(C#N)c2)c(OC)c1OC`, the Percent Effect in assay [1] is -1.51%; in assay [2], 30.3%.

Regarding `O=C(c1ccco1)N1C[C@H]2CCCN(Cc3cccs3)[C@H]2C1`, the Percent Effect was 6.24% in assay [1] and -1.93% in assay [2].

`CCCC(=O)N1CC[C@@H]2[C@H](CC1)N(Cc1cccnc1)CCS2(=O)=O`: the Percent Effect in assay [1] was -0.493%; in assay [2] it was -7.37%.

Turning to `Cc1cccc(-c2noc(CN3CCC(N4CCNC4=O)CC3)n2)c1`, the results for the Percent Effect in assay [1] and in assay [2] were 0.152% and 11.2%, respectively.

With `CCOc1ccc(CC(=O)N2CCN(c3nccn3C)CC2)cc1`, the Percent Effect in assay [1] was 5.09%; in assay [2], -64.2%.

Turning to `COCCCN(C)C1CCCN(Cc2noc(C)n2)C1` (centres undefined), the Percent Effect in assay [1] is -3.09%; in assay [2], -16.4%.

`O=C(c1nc(-c2ccc3cc[nH]c3c2)no1)N1CCCC1`: the Percent Effect was -0.958% in assay [1] and -77.4% in assay [2].

Turning to `O=C(NCC1CC1)C1CN(C(=O)c2cccs2)CC12CCOCC2` (centres undefined), the figures for the Percent Effect in assay [1] and in assay [2] were 5.88% and 0.242%, respectively.

On to `CNC(=O)C1Cn2ccnc2C2(CCN(CCF)CC2)O1` (centres undefined), for which the values for the Percent Effect in assay [1] and in assay [2] were 2.17% and -8.7%, respectively.

As to `Cc1nn(CC(=O)N2CCCC2Cn2cccn2)c(C)c1Cl` (centres undefined), the values for the Percent Effect in assay [1] and in assay [2] were 0.155% and -3.65%, respectively.

`COCCC(=O)N1CCC2(CC1)CC(c1ccccc1)CN(C)C2` (centres undefined): the Percent Effect was -3.3% in assay [1] and 17.5% in assay [2].

With `CCOCc1ncn2c1CN(C(=O)Nc1cccc(C)c1)CC2`, the Percent Effect in assay [1] was 1.59%; in assay [2], -12.7%.

On to `Cc1ccc(CC(=O)N2Cc3nccn3CC(CN(C)C)C2)cc1` (centres undefined), for which the Percent Effect in assay [1] stood at 1.66%; in assay [2] it was 5.05%.

Turning to `NC(=O)c1cnn2c1NCC(CNCCCOc1ccccc1F)C2` (centres undefined), the values for the Percent Effect in assay [1] and in assay [2] were -0.278% and 17.4%, respectively.

For the molecule `CN(Cc1ccsc1)C(=O)Nc1ccc(S(=O)(=O)N(C)C)cc1`, the Percent Effect in assay [1] was 0.428%; in assay [2], -3.75%.

With `CN(C)CC1CN(Cc2coc(-c3cccs3)n2)CCO1` (centres undefined), the Percent Effect was 2.66% in assay [1] and -25.6% in assay [2].

In the case of `COc1ccc(CN(C)Cc2nc3c(cnn3C)c(=O)[nH]2)cc1OC`, the Percent Effect in assay [1] was -3.27%; in assay [2], -8.89%.

`Cn1cc(CN2CCCN(C(=O)c3cc(Cl)cn3C)CC2)cn1`: the figures for the Percent Effect in assay [1] and in assay [2] were -4.75% and 22.7%, respectively.

Take `Cc1nc(N2CCN(C)CC2)ncc1C(=O)N1CC(C)(C)C(C)(O)C1` (centres undefined): the values for the Percent Effect in assay [1] and in assay [2] were 3.48% and -28.2%, respectively.

For the molecule `Cc1cc(CN2CCCC2c2noc(C)n2)no1` (centres undefined), the Percent Effect in assay [1] is -5.01%; in assay [2], -5.29%.

Consider `O=C(CCCc1ncc(-c2ccccc2)o1)N1CCN(CCO)CC1`, for which the Percent Effect is -1.6% in assay [1] and -44.5% in assay [2].

Regarding `CC(C)C(C)NC(=O)Nc1ccccc1CN1CCOCC1` (centres undefined), the Percent Effect turned out to be 3.91% in assay [1] and 9.92% in assay [2].

On to `Cc1noc(C(C)C)c1C(=O)NCc1cccc(N(C)C)c1`, for which the Percent Effect is -3.25% in assay [1] and 13.2% in assay [2].

In the case of `CC(C)(C)C(=O)NCCC(=O)NS(=O)(=O)c1ccc2c(c1)OCCO2`, the Percent Effect in assay [1] was -10.1%; in assay [2] it was 0.645%.

Take `CN(C)c1ncc(CN2CCC(c3nnsc3S(C)(=O)=O)CC2)cn1`: the Percent Effect in assay [1] was -3.26%; in assay [2], 1.96%.

For the molecule `Cc1ccccc1Cc1cnc(NC(=O)C2CNC(=O)N2)s1` (centres undefined), the Percent Effect amounted to 6.1% in assay [1] and 3.51% in assay [2].

`CN(C)C(=O)CCCNC(=O)C(c1cccc(F)c1)N(C)C` (centres undefined): the results for the Percent Effect in assay [1] and in assay [2] were -1.57% and -24.8%, respectively.

On to `CN(Cc1ncc[nH]1)S(=O)(=O)c1cccc(C(=O)N2CCOCC2)c1`, for which the Percent Effect was 8.16% in assay [1] and -12.2% in assay [2].

Consider `O=C(CN1CCCCC1Cn1cncn1)NCCC1=CCCCC1` (centres undefined), for which the results for the Percent Effect in assay [1] and in assay [2] were 2.88% and 11.4%, respectively.

As for `CCOc1ncccc1NC(=O)N1CCCCCC1`, the Percent Effect in assay [1] is 7.43%; in assay [2] it was -2.38%.

On to `CCOc1ccnc(N2CCN(C(=O)c3cn[nH]c3CC)CC2)n1`, for which the Percent Effect is -1.77% in assay [1] and 5.02% in assay [2].

Turning to `Cc1cc(C)n(CC2CCCN2CC(=O)N(C)Cc2cnn(C)c2)n1` (centres undefined), the figures for the Percent Effect in assay [1] and in assay [2] were -0.211% and 21.8%, respectively.

As to `COc1ccc2c(c1)OCC(CNC(=O)c1ccc(=O)n(C)c1)C2` (centres undefined), the results for the Percent Effect in assay [1] and in assay [2] were -0.474% and 0.424%, respectively.

Regarding `CCn1cc2c(n1)CN(Cc1ccncc1)CC2COCC1CC1` (centres undefined), the Percent Effect in assay [1] is 1.43%; in assay [2], -18.6%.

Turning to `Cc1nc(O)c2nnn(C[C@H]3CCCN3C(=O)c3cccc(F)c3)c2n1`, the Percent Effect in assay [1] is 2.16%; in assay [2], -4.92%.

`Cc1ncc2c(n1)CCN(Cc1nc3ccccc3o1)C2`: the Percent Effect in assay [1] is 6.98%; in assay [2], -21.4%.

Consider `COc1ccc(CN(C)C(=O)NCc2c(C)cc(C)[nH]c2=O)cc1`, for which the Percent Effect was 0.281% in assay [1] and 31.7% in assay [2].

Regarding `O=C(Nc1cc(C(F)(F)F)c[nH]c1=O)c1ccco1`, the Percent Effect in assay [1] is -2.75%; in assay [2] it was 5.24%.

Consider `COc1ccc(CN2CCC3(CC(=O)N(c4cncnc4)C3)C2)cc1` (centres undefined), for which the results for the Percent Effect in assay [1] and in assay [2] were 0.382% and -11.8%, respectively.

As for `CCNC(=O)c1ccnc(NCC2COc3cc(OC)ccc3C2)c1` (centres undefined), the Percent Effect in assay [1] was -2.64%; in assay [2], -9.33%.

`CCOCC1CN(C)Cc2cnn(CC3CCCC3)c21` (centres undefined): the Percent Effect in assay [1] is -2.58%; in assay [2], -8.48%.

Turning to `COc1ccc(CN2CCC3(CC2)CCN(CC(C)C)C3=O)cc1`, the Percent Effect in assay [1] is -3.87%; in assay [2], 3.87%.

For the molecule `O=C(NCCN1CCCCCC1=O)c1n[nH]c(=O)c2ccccc12`, the Percent Effect in assay [1] is -3.85%; in assay [2] it was -6.19%.

For the molecule `CCc1n[nH]c(C2CN(C(=O)c3cc4c(s3)CCCC4)CCO2)n1` (centres undefined), the Percent Effect is -1.69% in assay [1] and 4.53% in assay [2].

On to `O=C(CCc1ccccc1)N1CCC(N2CCNC2=O)CC1`, for which the Percent Effect in assay [1] came out at 1.87%; in assay [2] it was 26%.

Regarding `COC(=O)c1cccc(NS(=O)(=O)c2cnc(NC(C)=O)s2)c1`, the Percent Effect is -3.37% in assay [1] and -26.3% in assay [2].

For `CC(C)c1nccn1-c1cccc(C2CCN(C)CC2)n1`, the Percent Effect in assay [1] is -1.47%; in assay [2], -33.7%.

With `Cc1ccc(CN2CCCn3c(nc(Cn4cncn4)cc3=O)C2)s1`, the Percent Effect in assay [1] is -1.14%; in assay [2], -10.9%.

As to `CCC1=N[C@@]2(CC[C@@H]3CN(Cc4ccc(Cl)cc4)C[C@@H]32)C(=O)N1`, the Percent Effect in assay [1] worked out at 0.626%; in assay [2] it was 3.7%.
